# This is a sample that favours compounds with a hit; in the whole collection about 1% have one here.
# KCNH2 3.1 block: KCNH2 3.1 (human) potassium channel inhibition | U2OS KCNH2 3.1, thallium flux FluxOr; hits give low values | 0.95% of 340,000 active | activity change, % (tested at about 1.8 µM);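 active = maximum activity change below -70%; inconclusive = maximum activity change from -70% to -50%; inactive = maximum activity change above -50%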;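 note: thallium influx rate constant from kinetic fluorescence after stimulation buffer; % is set by controls: 0 for no effect and ±100 for the full control effect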
#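 Channel expression came from 3.1 mutant virus (1.77 x 10^8 /mL) applied to suspended U2OS cells for 4 h. Flux was tracked with FluxOr dye plus Red40 quencher, and kinetic rate constants normalized to controls.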
# GRP78 ERSR act: inducers of ER stress response in human glioma cells. U87-MG GRP78 promoter luciferase reporter, 16 h. Potency, µM, for inactives: top-dose activation, usual class: activators. 0.02% of 420,000 active; active = well fitted activation curve with a large enough effect; inconclusive = small, poorly fitted or top-dose-only effect; inactive = no such curve, though single readings can be large or run the other way; note: potency is the fitted concentration of half-maximal effect; series mostly up to about 76 µM; % of control where 0% means no effect; nearly all actives have a fitted effect of over 35% in size
#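 ERSR induction read as luciferase luminescence (Bright-Glo, 10 min at room temperature) in stably transfected human U87-MG glioma cells exposed to compounds for 16 h, using GRP78 as sensor.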
# TRPML1 agonist: agonists of human TRPML1 channel | Q9GZU1 | activation, % (concentration not given with the values) | TRPML1-expressing cells, Ca2+ dye fluorescence, FDSS | 0.12% of 410,000 active; in the data active = activation above about 50%; inconclusive = mostly about 30% to 49%; note: 0% is about no effect
#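 Calcium fluorescence on an FDSS kinetic reader gave the read-out. Tet-induced TRPML1-DL cells were plated overnight, dye-loaded (Ca8 with quencher, 45-90 min, room temperature, dark), then read 110 s after compound addition, and again 110 s after 4uM final 54-4 (EC80).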
# hERG WT inh: KCNH2 (human, wildtype) channel inhibition; Q12809; U2OS, BacMam KCNH2, thallium flux FluxOr; hits give low values; activity change, % at 1.84 µM; 0.37% of 340,000 active; AID 720551;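 active = maximum activity change below -70%; inconclusive = maximum activity change between -70% and -50%; inactive = maximum activity change above -50%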; note: % is set by controls: 0 for no effect and ±100 for the full control effect
#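 U2OS cells were transduced with wild-type KCNH2 virus (2.03 x 10^8 / mL) for 4 h at room temperature, then cultured overnight at 37 C. Thallium flux was read with FluxOr dye. Rate constants were normalized to DMSO controls.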
# TSG101-PTAP inh: blocks PTAP/TSG101 interaction to inhibit HIV-1 budding | Q99816 | Fluorescence polarization, FITC-PTAP peptide / Tsg101 binding | Potency, µM (doses to about 115 µM), for the others: at the top dose activity change, negative = inhibition, usual class: inhibitors | 340,000 tested, under 10 active | AID 493005; active = well fitted inhibition curve with a large enough effect in the main read-out, with a control signal flat, not every such curve was filed as active; inconclusive = small, poorly fitted or top-dose-only effect, or effect the other way, or a change in a side signal; inactive = no such curve, though single readings can be large or run the other way; note: potency is the fitted concentration of half-maximal effect; % of control where 0% means no effect
#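 Fluorescence anisotropy tracks displacement of a FITC-tagged PTAP peptide (50 nM) from the Tsg101 binding domain (10 uM), following a 20 min room-temperature incubation at pH 7.5.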
# TRPML1 blocker: human mucolipin-1 channel inhibition | TRPML1-inducible cells, Ca2+ dye fluorescence, FDSS; hits give low values; inhibition of EC80 agonist-evoked calcium signal | activity change, negative = inhibition, % (test concentration not listed) | 0.02% of 390,000 active | AID 624415; in the data active = activity change below about -50%; inconclusive = between about -30% and that limit;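 note: stimulus is agonist 54-4 at its EC80 concentration; % is set by controls: 0 for no effect and ±100 for the full control effect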
#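 Calcium fluorescence in TRPML1-DL cells induced overnight with Tet: a 110 s read after compound pin addition, then a 110 s antagonist read after challenge with 54-4 at 4 uM final (EC80).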
# Numbers without * were called inactive; ? = inconclusive; nt = not tested or not shown.
SMILES,KCNH2 3.1 block,GRP78 ERSR act,TRPML1 agonist,hERG WT inh,TSG101-PTAP inh,TRPML1 blocker
OCCOCCn1c(C2CCCN2c2nc(-c3ccc(F)cc3)cs2)nc2cc(C(F)(F)F)ccc21 (stereo not drawn),-101.4*,-3.7%,-0.6,-102.8*,4.4%,-0.9
COc1ccccc1N1CCN(/N=C/c2cccc(Cl)c2)CC1,-0.8,7.9%,2.2,-11.4,-2.9%,18.4
O=C(CSc1n[nH]c(-c2ccccn2)n1)Nc1cccc(Cl)c1,-70.2*,-1.0%,-0.3,2.4,-1.4%,-5.6
Cc1ccc(C)c(OCC(=O)Nc2ccccc2N2CCCC2)c1,-12.1,-1.6%,3.5,4.7,-0.8%,11.9
COCC(=O)Nc1cc(C(=O)N2CCCC(C(N)=O)C2)cc2nc(-c3ccccc3)n(C)c12 (stereo not drawn),nt,-3.5%,nt,nt,nt,nt
COc1ccc(N2CC(O)(c3ccc(F)cc3)[N+]3=C2CCCC3)cc1 (stereo not drawn),-16.1,-5.3%,-0.5,3.9,-12.3%,18.2
Clc1ccc(CN2CCN(c3ncnc4scc(-c5cccs5)c34)CC2)cc1,-82.8*,-4.6%,0.6,-45.9,-1.1%,-4.9
CCN(CC)Cc1ccc(NC(=O)c2sc3cc(Cl)ccc3c2Cl)cc1,-95.0*,-5.3%,-0.7,5.6,-3.3%,0.0
CO[C@H]1[C@@H](O)[C@H](N)[C@@H](O[C@H]2O[C@@H]([C@H](C)N)CC[C@H]2N)[C@H](O)[C@@H]1N(C)C(=O)CN,nt,-3.6%,nt,nt,nt,nt
CC(C)(C)n1ncc2c(=O)n(Cc3cccc(OC(F)(F)F)c3)cnc21,nt,-1.6%,1.0,nt,nt,16.8
COCCN(C)C(=O)c1cnn(-c2ncc3c(n2)-c2ccccc2CCC3)c1C1CC1,nt,-0.6%,nt,nt,nt,nt
COCCCn1c(=O)c2ccccc2n(Cc2cccc(C)c2)c1=O,-12.3,0.1%,1.8,-1.1,-8.6%,-7.0
COc1ccccc1Cc1c(-c2ccc(C)cc2)nc2c(C)cc(Br)cn12,nt,?,1.1,nt,nt,18.8
O=C(NC1CCN(Cc2ccccc2)C1)c1cnn(-c2ncc3c(n2)-c2ccccc2CC3)c1C1CC1 (stereo not drawn),nt,-3.0%,nt,nt,nt,nt
O=C(C1=C[C@H](C2CC2)C[C@H](OCCCCO)O1)N1CCOCC1,-24.1,-3.0%,0.0,-88.6*,-1.5%,16.0
Cc1cc(S(=O)(=O)Nc2cccnc2)c(C)s1,-71.7*,-3.2%,-0.5,3.1,1.0%,4.5
Cc1cccc(CNC(=O)c2cnn(-c3ncc4c(n3)-c3ccccc3CC4)c2C2CC2)n1,nt,4.8%,nt,nt,nt,nt
Cc1cnc(C)c(-c2cccc3c2OC(CNC(=O)/C=C/c2ccc(F)c(F)c2)C3)n1 (stereo not drawn),nt,-4.7%,nt,nt,nt,nt
c1ccc(OCCN2CCN(C(c3ccccc3)c3ccccc3)CC2)cc1,-96.1*,0.9%,23.9,-43.1,-4.4%,-10.0
COc1cccc(CNc2ncnc3sc(C(=O)N4CCOCC4)c(C)c23)c1OC,nt,-1.3%,nt,nt,nt,nt
COc1ccc(Nc2nc(NCc3ccco3)nc(N/N=C/c3ccc(O)cc3)n2)cc1,-89.9*,-2.2%,0.8,-30.5,-1.0%,2.4
COc1cccc(C(c2nnnn2CCc2ccccc2)N2CCN(c3ccccc3)CC2)c1OC (stereo not drawn),-10.7,-6.1%,87.7*,3.1,-3.7%,-9.1
OC(CN1CC=C(/C=C/c2ccc(Br)cc2)CC1)c1ccccc1 (stereo not drawn),-92.7*,-2.1%,-0.5,13.9,-1.9%,-7.2
O=C(c1cc([N+](=O)[O-])ccc1N1CCOCC1)N1CCN(c2ccc([N+](=O)[O-])cc2)CC1,-106.4*,-1.9%,-0.5,-124.6*,-0.1%,1.2
Cc1cnc2c(c1)C(=O)c1ccccc1-2,-110.5*,-2.3%,-0.2,0.9,-1.9%,-10.1
SMILES,KCNH2 3.1 block,GRP78 ERSR act,TRPML1 agonist,hERG WT inh,TSG101-PTAP inh,TRPML1 blocker
CCOc1ccc(/C=N/NC(=O)c2[nH]ncc2Br)c(O)c1,-77.1*,-6.3%,1.8,0.1,-0.1%,7.2
CC(C)(CO)NC(=O)c1cnn(-c2nccc(-c3ccc4c(c3)OCO4)n2)c1C1CC1,nt,2.2%,nt,nt,nt,nt
O=C(CCN1CCN(C/C=C/c2ccccc2)CC1)Nc1ccccc1F,-101.7*,-2.7%,0.3,-49.1,-3.2%,-6.4
Cc1cc(Br)ccc1NC(=O)CNC(=O)CN(C)Cc1nc2ccccc2c(=O)[nH]1,-98.8*,0.9%,0.3,-12.2,-3.0%,-6.4
CCc1nnc(NC(=O)CSc2nnc(C)n2CC2CCCO2)s1 (stereo not drawn),5.0,-3.8%,3.7,-161.0*,-5.4%,-6.0
Cc1ncc2c(c1CNC(=O)/C=C/c1cccs1)CCN(C(=O)c1cc(C(C)C)on1)C2,nt,-2.7%,nt,nt,nt,nt
COc1ccc(CN2CCCC(n3cc(C(=O)NC4CCCC4)nn3)C2)c(O)c1 (stereo not drawn),nt,-1.3%,nt,nt,nt,nt
Cc1nc(NCc2cnn(C)c2C)sc1-c1ccn(CC2COc3ccccc3O2)n1 (stereo not drawn),nt,-4.3%,nt,nt,nt,nt
Fc1ccc(OCCCCCN2CCCC2)cc1,-97.7*,-1.2%,0.1,9.3,0.6%,3.3
Cc1cccc2c1Sc1ccc(Cl)cc1CC2N1CCNCC1 (stereo not drawn),-11.3,-15.7%,0.6,-1.6,-1.1%,-21.8
Cc1cc(NC(=O)CN(C)CC(=O)Nc2ccc(Cl)cc2)no1,-119.8*,-1.4%,-1.2,11.1,-3.1%,-3.6
CCn1nnnc1-c1ccc(OC)c(S(=O)(=O)Nc2ccccc2OC)c1,-1.6,-7.2%,-0.2,-77.6*,nt,0.3
Cc1ccc(C)c(-n2nnnc2SCC(=O)NCC2CCCO2)c1 (stereo not drawn),-2.2,-0.1%,1.6,3.1,-1.2%,-4.2
COc1cc(=O)n2c(c1C(=O)N(C)Cc1cscn1)CCN(Cc1c(C)[nH]c3ccccc13)CC2,nt,4.4%,nt,nt,nt,nt
COc1ccc(OC)c(/C=N/NC(=O)c2[nH]ncc2Br)c1,-1.1,-1.7%,-0.1,-8.6,-0.1%,-0.5
O=C(CN1CCN(CCC(=O)Nc2ccccc2F)CC1)Nc1ccc(Cl)cc1,-107.7*,-5.2%,-1.5,-102.1*,-1.4%,-6.3
Cc1csc(NC(=O)Cn2nc(C)c([N+](=O)[O-])c2C)n1,8.4,-1.6%,0.5,-5.2,-2.6%,55.0
Cc1cc(=O)oc2c(O)c(O)ccc12,-8.1,28.2µM*,-0.6,-6.1,-2.3%,5.4
Cc1c(NC2=CC(=O)CC(C)(C)C2)ccc([N+](=O)[O-])c1C,-104.1*,3.8%,2.5,1.0,-1.3%,-10.0
CCN(CC)S(=O)(=O)c1cccc(C(=O)N[C@H](C(=O)O)C(C)C)c1,-3.2,-2.8%,0.5,-170.4*,-4.6%,7.9
N#Cc1ccc(C23CC4(C2)[C@H](CN(P(=O)(c2ccccc2)c2ccccc2)[C@@H]4c2ccccc2)C3c2ccc(Cl)nc2)cc1 (stereo partly drawn),-32.9,-3.4%,-0.5,-12.5,-0.9%,21.2
COc1ccccc1CCNc1ncnc2sc(C(=O)N3CCCC3)c(C)c12,nt,-3.5%,nt,nt,nt,nt

# Compound activity deposited in PubChem by National Center for Advancing Translational Sciences (NCATS).
